# Assays:
# Assay in all cases: DAPPL (digital affinity profiling via proximity ligation, sequencing); 10 mM Tris-HCl pH 7.5, 50 mM NaCl, 1 mM DTT, 4% glycerol, room temperature, 30 min; GST-TFs on glutathione beads, 16-mer random dsDNA library, 0.1% formaldehyde crosslink after washing; high values mean tight binding
# Conditions in all cases: protein: recombinant; tags: N-terminal GST; dsDNA, one strand shown
# [1] = target: T1, FLI1 (Homo sapiens, UniProt Q01543 1-452)
# T1 sequence: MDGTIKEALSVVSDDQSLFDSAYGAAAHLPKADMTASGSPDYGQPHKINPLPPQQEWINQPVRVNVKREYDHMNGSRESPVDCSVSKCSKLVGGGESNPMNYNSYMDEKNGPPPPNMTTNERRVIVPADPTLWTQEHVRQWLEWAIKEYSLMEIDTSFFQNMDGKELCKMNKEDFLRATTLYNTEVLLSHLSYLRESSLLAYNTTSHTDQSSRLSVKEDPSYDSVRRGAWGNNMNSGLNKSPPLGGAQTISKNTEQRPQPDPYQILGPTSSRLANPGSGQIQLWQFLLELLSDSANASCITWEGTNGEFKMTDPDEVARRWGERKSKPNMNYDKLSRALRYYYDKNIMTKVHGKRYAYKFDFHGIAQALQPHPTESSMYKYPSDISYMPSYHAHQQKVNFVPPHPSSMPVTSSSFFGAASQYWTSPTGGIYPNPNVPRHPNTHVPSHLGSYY
# Summary of the method: (§1)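 Sequencing on an Illumina NextSeq500 followed washing, crosslinking with 0.1% formaldehyde, proximity ligation (BsaI/T4 ligase, 1 h, 37 °C) and PCR amplification of pools that had been incubated for 30 min at room temperature with 200 nmole of a random double-stranded 16-mer DNA library in Tris/NaCl/DTT/glycerol buffer. Each pool held DNA-barcoded human transcription factors, expressed in yeast as GST fusions and captured on glutathione beads, plus a tag-only sample. Binding signal is a hexamer's read frequency for a factor divided by its frequency in the tag-only sample.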
# [2] = target: T2, ELK1 (Homo sapiens, UniProt P19419 1-428)
# T2 sequence: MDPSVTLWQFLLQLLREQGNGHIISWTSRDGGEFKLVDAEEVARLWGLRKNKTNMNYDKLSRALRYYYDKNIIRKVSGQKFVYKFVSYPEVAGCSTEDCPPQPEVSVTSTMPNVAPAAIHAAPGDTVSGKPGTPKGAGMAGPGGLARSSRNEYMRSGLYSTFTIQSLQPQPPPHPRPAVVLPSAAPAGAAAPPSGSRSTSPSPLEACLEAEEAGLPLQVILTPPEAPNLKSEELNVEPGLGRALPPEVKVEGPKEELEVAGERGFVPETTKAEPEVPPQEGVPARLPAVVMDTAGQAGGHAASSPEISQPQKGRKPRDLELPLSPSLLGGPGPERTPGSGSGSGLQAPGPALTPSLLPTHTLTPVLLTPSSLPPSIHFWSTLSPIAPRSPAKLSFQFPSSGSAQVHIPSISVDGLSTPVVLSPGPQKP
# Summary of the method: as §1
# [3] = target: T3, GABPA (Homo sapiens, UniProt Q06546 1-454)
# T3 sequence: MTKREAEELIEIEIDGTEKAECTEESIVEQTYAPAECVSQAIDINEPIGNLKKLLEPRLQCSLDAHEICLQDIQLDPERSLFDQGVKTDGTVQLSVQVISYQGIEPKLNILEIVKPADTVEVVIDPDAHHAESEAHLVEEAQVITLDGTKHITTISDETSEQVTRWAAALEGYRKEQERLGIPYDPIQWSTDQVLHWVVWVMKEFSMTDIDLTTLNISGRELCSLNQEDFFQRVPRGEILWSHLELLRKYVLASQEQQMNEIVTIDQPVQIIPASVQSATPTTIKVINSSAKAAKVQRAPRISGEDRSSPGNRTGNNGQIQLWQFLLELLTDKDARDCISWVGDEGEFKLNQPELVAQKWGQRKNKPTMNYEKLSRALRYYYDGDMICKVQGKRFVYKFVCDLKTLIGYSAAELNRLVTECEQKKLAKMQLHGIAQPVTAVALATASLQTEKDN
# Summary of the method: as §1
# [4] = target: ELF1 (Homo sapiens, UniProt P32519 1-619)
# Chain of ELF1 (P32519 whole entry): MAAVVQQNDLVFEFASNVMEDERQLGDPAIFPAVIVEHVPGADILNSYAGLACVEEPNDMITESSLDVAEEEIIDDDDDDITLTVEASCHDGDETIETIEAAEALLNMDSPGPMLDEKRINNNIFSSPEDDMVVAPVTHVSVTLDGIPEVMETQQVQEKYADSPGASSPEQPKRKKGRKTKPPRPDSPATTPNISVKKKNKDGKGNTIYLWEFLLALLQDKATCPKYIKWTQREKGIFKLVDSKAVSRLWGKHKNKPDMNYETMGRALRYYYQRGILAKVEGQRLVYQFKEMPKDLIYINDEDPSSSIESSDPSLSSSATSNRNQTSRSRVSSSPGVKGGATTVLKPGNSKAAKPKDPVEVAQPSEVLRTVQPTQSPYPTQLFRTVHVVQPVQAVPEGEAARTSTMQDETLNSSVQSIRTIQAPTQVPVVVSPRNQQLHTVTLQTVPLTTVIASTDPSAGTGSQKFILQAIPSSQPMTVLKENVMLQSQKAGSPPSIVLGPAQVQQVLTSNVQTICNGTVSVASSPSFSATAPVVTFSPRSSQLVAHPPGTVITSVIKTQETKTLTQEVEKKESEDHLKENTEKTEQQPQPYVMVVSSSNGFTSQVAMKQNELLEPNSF
# Summary of the method: as §1
# [5] = target: T4, EHF (Homo sapiens, UniProt Q9NZC4 1-300)
# T4 sequence: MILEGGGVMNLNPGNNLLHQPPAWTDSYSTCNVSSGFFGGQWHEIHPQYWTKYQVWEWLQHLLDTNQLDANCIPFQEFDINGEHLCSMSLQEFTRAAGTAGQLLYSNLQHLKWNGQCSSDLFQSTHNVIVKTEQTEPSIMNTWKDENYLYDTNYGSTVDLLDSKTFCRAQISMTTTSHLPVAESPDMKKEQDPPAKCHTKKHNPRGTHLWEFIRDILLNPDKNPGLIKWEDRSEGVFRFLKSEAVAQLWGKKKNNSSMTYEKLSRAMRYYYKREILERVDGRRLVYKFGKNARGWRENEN
# Summary of the method: as §1
# [6] = target: SPI1 (Homo sapiens, UniProt P17947 1-270)
# Summary of the method: as §1
# [7] = target: T5, SPIC (Homo sapiens, UniProt Q8N5J4 1-248)
# T5 sequence: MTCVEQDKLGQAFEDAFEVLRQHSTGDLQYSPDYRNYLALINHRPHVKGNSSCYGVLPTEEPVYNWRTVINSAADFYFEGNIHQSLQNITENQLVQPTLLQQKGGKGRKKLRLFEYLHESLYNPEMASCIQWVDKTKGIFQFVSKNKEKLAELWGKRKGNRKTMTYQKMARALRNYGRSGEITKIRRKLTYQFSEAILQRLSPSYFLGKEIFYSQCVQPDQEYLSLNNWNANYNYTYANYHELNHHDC
# Summary of the method: as §1
# [8] = target: ELF4 (Homo sapiens, UniProt Q99607 1-663)
# Chain of ELF4 (Q99607 whole entry): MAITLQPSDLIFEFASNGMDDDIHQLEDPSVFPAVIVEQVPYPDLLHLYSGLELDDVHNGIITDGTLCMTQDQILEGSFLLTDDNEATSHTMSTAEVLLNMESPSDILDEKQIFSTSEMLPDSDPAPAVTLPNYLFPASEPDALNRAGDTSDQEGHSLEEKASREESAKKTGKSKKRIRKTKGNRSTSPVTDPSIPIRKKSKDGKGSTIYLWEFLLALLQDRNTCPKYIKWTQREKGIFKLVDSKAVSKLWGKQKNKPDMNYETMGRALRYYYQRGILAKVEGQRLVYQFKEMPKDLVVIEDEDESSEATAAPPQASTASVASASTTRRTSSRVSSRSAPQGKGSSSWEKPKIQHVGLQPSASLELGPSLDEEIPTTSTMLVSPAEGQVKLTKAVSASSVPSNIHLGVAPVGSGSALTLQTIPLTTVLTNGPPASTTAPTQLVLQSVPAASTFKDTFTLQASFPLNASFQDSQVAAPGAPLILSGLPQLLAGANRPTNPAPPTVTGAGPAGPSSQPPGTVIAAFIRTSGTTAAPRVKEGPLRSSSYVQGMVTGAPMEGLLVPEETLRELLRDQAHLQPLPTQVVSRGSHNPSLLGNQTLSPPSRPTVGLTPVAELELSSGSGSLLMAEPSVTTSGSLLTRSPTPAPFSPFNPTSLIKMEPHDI
# Summary of the method: as §1
# [9] = target: T6, ELK4 (Homo sapiens, UniProt P28324-2 1-405)
# T6 sequence: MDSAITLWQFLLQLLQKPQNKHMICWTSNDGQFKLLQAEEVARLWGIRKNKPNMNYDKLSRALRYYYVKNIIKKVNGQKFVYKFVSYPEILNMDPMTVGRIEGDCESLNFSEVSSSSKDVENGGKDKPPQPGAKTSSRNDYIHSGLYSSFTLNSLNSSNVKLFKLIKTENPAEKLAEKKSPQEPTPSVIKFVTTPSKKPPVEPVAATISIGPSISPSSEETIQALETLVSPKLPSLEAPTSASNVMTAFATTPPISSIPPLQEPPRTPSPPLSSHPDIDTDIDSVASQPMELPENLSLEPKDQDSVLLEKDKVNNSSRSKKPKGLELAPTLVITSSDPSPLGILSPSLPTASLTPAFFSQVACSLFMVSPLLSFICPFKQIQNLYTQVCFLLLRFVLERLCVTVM
# Summary of the method: as §1
# [10] = target: T7, ELF3 (Homo sapiens, UniProt P78545 1-371)
# T7 sequence: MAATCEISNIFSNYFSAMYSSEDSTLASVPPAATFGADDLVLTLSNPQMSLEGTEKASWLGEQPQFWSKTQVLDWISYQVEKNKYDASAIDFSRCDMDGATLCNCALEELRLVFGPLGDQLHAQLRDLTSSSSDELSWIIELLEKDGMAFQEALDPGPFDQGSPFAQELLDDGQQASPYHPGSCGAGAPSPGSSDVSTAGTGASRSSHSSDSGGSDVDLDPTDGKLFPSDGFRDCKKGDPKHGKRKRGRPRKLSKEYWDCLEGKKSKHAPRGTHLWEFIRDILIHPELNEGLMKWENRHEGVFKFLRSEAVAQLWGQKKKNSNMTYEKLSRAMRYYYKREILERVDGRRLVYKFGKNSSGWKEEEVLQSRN
# Summary of the method: as §1
# [11] = target: T8, ERF (Homo sapiens, UniProt P50548 1-548)
# T8 sequence: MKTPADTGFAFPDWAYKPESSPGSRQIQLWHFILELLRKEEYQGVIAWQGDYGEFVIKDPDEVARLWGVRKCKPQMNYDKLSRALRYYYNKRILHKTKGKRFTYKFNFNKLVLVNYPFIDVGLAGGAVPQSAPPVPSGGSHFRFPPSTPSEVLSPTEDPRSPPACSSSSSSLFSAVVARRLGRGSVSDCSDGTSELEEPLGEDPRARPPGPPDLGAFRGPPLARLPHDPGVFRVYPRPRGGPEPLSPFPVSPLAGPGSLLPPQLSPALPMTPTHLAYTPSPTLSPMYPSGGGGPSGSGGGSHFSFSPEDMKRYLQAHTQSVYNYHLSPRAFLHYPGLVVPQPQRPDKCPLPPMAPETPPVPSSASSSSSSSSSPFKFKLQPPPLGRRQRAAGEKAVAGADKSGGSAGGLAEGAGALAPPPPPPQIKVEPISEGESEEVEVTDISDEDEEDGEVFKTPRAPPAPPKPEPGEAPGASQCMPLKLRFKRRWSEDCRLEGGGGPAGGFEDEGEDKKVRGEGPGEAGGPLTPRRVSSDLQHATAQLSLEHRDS
# Summary of the method: as §1
# [12] = target: T9, ETV7 (Homo sapiens, UniProt Q9Y603 1-341)
# T9 sequence: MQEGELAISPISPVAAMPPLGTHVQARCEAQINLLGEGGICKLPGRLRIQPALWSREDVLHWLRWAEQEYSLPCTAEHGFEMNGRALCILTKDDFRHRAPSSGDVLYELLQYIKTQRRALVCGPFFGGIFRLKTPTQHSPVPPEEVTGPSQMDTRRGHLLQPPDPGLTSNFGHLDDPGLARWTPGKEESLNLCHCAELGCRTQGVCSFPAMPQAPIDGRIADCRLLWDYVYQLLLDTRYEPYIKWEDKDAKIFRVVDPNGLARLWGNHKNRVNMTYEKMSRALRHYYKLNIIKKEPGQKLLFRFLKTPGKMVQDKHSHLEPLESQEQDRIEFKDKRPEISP
# Summary of the method: as §1
# [13] = target: ETV6 (Homo sapiens, UniProt P41212 1-452)
# Chain of ETV6 (P41212 whole entry): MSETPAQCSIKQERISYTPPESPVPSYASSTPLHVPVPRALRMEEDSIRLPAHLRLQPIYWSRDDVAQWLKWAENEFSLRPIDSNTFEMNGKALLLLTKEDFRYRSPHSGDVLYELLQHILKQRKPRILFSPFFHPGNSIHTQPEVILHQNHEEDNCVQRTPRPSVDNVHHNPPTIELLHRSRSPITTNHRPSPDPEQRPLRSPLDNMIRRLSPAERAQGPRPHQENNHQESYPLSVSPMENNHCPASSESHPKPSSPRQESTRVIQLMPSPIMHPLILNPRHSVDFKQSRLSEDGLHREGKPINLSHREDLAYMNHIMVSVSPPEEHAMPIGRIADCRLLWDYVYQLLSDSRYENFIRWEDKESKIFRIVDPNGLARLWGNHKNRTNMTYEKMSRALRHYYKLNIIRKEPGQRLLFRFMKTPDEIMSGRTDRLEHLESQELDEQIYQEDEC
# Summary of the method: as §1
sequence,measurement,setting,value
CACCTA,binding signal,[1],"1.06 fold enrichment (6-mer frequency, TF over GST control)"
same,binding signal,[2],"1.01 fold enrichment (6-mer frequency, TF over GST control)"
same,binding signal,[3],"1.04 fold enrichment (6-mer frequency, TF over GST control)"
same,binding signal,[4],"1.02 fold enrichment (6-mer frequency, TF over GST control)"
same,binding signal,[5],"1.05 fold enrichment (6-mer frequency, TF over GST control)"
same,binding signal,[6],"1.03 fold enrichment (6-mer frequency, TF over GST control)"
same,binding signal,[7],"1.09 fold enrichment (6-mer frequency, TF over GST control)"
same,binding signal,[8],"1.1 fold enrichment (6-mer frequency, TF over GST control)"
same,binding signal,[9],"1 fold enrichment (6-mer frequency, TF over GST control)"
same,binding signal,[10],"1.18 fold enrichment (6-mer frequency, TF over GST control)"
same,binding signal,[11],"1.06 fold enrichment (6-mer frequency, TF over GST control)"
same,binding signal,[12],"1.08 fold enrichment (6-mer frequency, TF over GST control)"
same,binding signal,[13],"1.02 fold enrichment (6-mer frequency, TF over GST control)"

# Source: PMC7862700, “An all-to-all approach to the identification of sequence-specific readers for epigenetic DNA modifications on cytosine”
